Most compounds without a hit are left out; they make up all but 2.8% or so of the library.
pPAFAH inh: pPAFAH enzyme inhibitors, primary screen, biochemical, fluorescence polarization, human; Platelet-activating factor acetylhydrolase (Homo sapiens), Q13093; inhibition, % at 3.39 µM; AID 463082, 2010; recombinant pPAFAH, FP-rhodamine probe fluorescence polarization; 330,000 compounds, 1.5% hits;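 active = inhibition above the mean inhibition across the screen plus 3 SD, cut at about 25% in these data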;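 note: inhibitors block binding of the rhodamine activity-based probe so polarization drops; 0% = enzyme with DMSO and 100% = wells lacking pPAFAH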
Target sequence (Q13093 whole entry, looked up): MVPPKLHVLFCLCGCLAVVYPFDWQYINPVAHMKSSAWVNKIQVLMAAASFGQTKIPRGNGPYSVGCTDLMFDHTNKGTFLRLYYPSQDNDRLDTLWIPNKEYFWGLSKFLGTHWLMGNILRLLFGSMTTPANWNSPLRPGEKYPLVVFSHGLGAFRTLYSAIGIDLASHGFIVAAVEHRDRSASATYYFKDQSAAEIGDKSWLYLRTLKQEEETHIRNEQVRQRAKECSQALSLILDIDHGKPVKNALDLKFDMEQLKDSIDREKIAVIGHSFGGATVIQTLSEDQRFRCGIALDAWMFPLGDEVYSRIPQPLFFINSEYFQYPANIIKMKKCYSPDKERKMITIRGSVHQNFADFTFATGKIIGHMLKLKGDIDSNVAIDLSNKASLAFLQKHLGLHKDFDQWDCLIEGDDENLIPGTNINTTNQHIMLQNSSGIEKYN
PAFAH1B2 FP inh: PAFAH1B2 enzyme inhibitors, primary screen, biochemical, fluorescence polarization, human. recombinant PAFAH1B2, FP-rhodamine activity probe. 340,000 compounds, 1.2% hits. inhibition, % at 3.39 µM;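 active = inhibition above the mean of all tested compounds plus 3 SD, cut at about 24% in these data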;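 note: 0% = enzyme with DMSO and 100% = wells lacking PAFAH1B2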
PAFAH1B3 inh: PAFAH1B3 enzyme inhibitors, primary screen, biochemical, fluorescence polarization, human; Platelet-activating factor acetylhydrolase IB subunit alpha1 (Homo sapiens), Q15102; recombinant PAFAH1B3, FP-rhodamine probe; inhibition, % at 3.39 µM; 340,000 compounds, 0.28% hits; AID 492972, 2010;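 active = inhibition above the screen-wide average of all tested compounds plus 3 SD, cut at about 25% in these data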;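 note: 0% = enzyme with DMSO only and 100% = wells lacking PAFAH1B3 protein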
Fam108B inh: mouse Fam108B serine hydrolase inhibitors, primary screen, counter-screen for RBBP9 inhibitor project, biochemical, fluorescence polarization; inhibition, % at 9.51 µM; 300,000 compounds, 0.33% hits; AID 1947, 2009; recombinant Fam108B, FP-Rh probe fluorescence polarization;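 active = inhibition above the screen mean inhibition plus 3 SD, computed separately per campaign, cut at about 18% in these data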;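 note: inhibitors lower polarization as less probe binds the enzyme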
PAFAH2 inh: PAFAH2 enzyme inhibitors, primary screen, biochemical, fluorescence polarization, human | Platelet-activating factor acetylhydrolase 2, cytoplasmic (Homo sapiens), Q99487 | 340,000 compounds, 0.99% hits | inhibition, % at 3.39 µM | recombinant PAFAH2, FP-rhodamine activity probe | AID 492956, 2010;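 active = inhibition above the mean over all tested compounds plus 3 SD, cut at about 30% in these data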;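 note: inhibitors block probe labeling of enzyme so polarization drops; 0% = enzyme with DMSO and 100% = wells lacking PAFAH2 protein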
PME-1 inh: PME-1 inhibitors via competitive probe labeling, primary screen, biochemical, fluorescence polarization, FP-Rh probe, HTS; Protein phosphatase methylesterase 1 (Homo sapiens), Q9Y570; recombinant PME-1; inhibition, % at 5.9 µM; 320,000 compounds, 0.53% hits;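 active = inhibition above the campaign mean of all compounds plus 3 SD, cut at about 26% in these data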;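 note: competitive labeling of PME-1 active site by serine hydrolase directed probe; 0% = PME-1 with DMSO and 100% = wells lacking PME-1 enzyme; inhibitors block probe labeling so polarization falls and inhibition rises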
PAFAH2 confirm: PAFAH2 enzyme inhibitors, confirmation, biochemical, fluorescence polarization, human; shares compounds with PAFAH2 inh; recombinant PAFAH2, FP-rhodamine activity probe; inhibition, % at 3.39 µM; 2,300 compounds, 65% hits; AID 493030, 2011;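 active = mean inhibition over three repeats above a set limit taken from the earlier primary screen, cut at about 30% in these data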;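 note: inhibitor blocks binding of rhodamine activity probe so polarization falls; 0% = enzyme with DMSO and 100% = wells lacking PAFAH2 protein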
* = called active by the depositor; nt = no result shown.

SMILES	pPAFAH inh	PAFAH1B2 FP inh	PAFAH1B3 inh	Fam108B inh	PAFAH2 inh	PME-1 inh	PAFAH2 confirm
O=C(COC(=O)c1cc(Cl)ccc1[N+](=O)[O-])NCc1ccc(Cl)cc1Cl	1.3	9.4	5.0	-0.7	30.0*	-6.0	25.4
O=C(CSc1nnc(-c2ccco2)n1-c1ccccc1Cl)Nc1cccc(C(=O)O)c1	4.8	-2.4	2.1	-4.7	-3.2	-2.2	nt
Clc1ccc2c(c1)c1ccccc1n2CN1CCOCC1	10.7	-0.6	5.0	-9.5	9.5	-8.9	nt
CCN(CC(=O)Nc1ccc(NC(C)=O)cc1)C(=O)Cc1cccc2ccccc12	-2.1	6.0	5.0	-2.3	1.1	-4.6	nt
NC(N)=N/N=C/c1cc([N+](=O)[O-])ccc1O	1.4	1.7	9.3	-1.8	-5.0	0.1	nt
CSCC[C@H](NS(=O)(=O)c1ccc(C)cc1)C(=O)N1CCC(C(=O)N[C@@H](Cc2ccc(O)cc2)C(=O)O)CC1	6.5	3.4	12.9	-1.6	8.4	0.1	nt
CCOC(=O)N1CCN(S(=O)(=O)c2ccc(C(=O)NNc3nc4c(C)cccc4s3)cc2)CC1	18.9	7.5	16.7	6.0	-12.7	6.4	nt
Cc1nn(-c2ccccc2)c(C)c1NC(=O)COC(=O)/C=C/c1ccccc1	5.9	1.2	3.3	3.0	38.6*	-2.8	32.3*
O=C1NC(=Nc2ccccc2)S/C1=C\c1cccnc1	7.2	5.0	9.1	0.7	9.6	-2.6	nt
Cc1ccc(C(=O)COC(=O)c2cccs2)cc1	1.8	2.1	9.0	2.3	30.1*	2.1	21.2
CC(C)C(Cl)=NOC(=O)Nc1ccc(S(N)(=O)=O)cc1	nt	7.8	6.0	nt	46.9*	nt	39.5*
COc1ccc(C(=O)O/N=C(\N)Cc2ccc(Cl)c(Cl)c2)cc1OC	8.9	-6.1	-3.1	-6.4	90.3*	-7.3	81.6*
COc1ccc(/C=C/C(=O)ONC2=NCCCCC2)cc1OC	3.8	1.8	-0.8	-2.4	51.2*	-1.4	44.4*
O=C(COC(=O)c1ccc(CO)cc1)Nc1ccc2ccccc2c1	-5.5	-0.2	-1.2	nt	80.5*	-10.2	71.4*
NS(=O)(=O)c1ccc(CCNC(=O)COC(=O)c2nc(Cl)ccc2Cl)cc1	10.3	-2.6	4.6	nt	3.0	5.4	nt
O=C(O)c1ccc(N2CCc3ccccc32)c([N+](=O)[O-])c1	5.8	4.8	6.9	1.8	1.9	3.2	nt
Cc1cccc(C)c1NC(=O)COC(=O)/C=C/c1ccc(S(=O)(=O)N2CCOCC2)cc1	0.5	8.4	8.2	nt	44.9*	nt	29.5
O=C(c1cccs1)N1CCN(C(=O)c2cccs2)C1=S	nt	4.2	14.2	nt	1.0	nt	nt
Cc1ccsc1C(=O)OCC(=O)Nc1cccc(S(=O)(=O)N2CCOCC2)c1	5.9	-2.5	-4.5	-2.0	76.8*	4.5	57.9*
COc1ccc(C(=O)O/N=C(\N)Cc2ccc(Cl)cc2)cc1OC	3.1	3.9	2.9	-0.3	74.3*	-5.9	78.3*
Cc1cc(SCC(=O)NC2(C#N)CCCCC2)nc2c(C)cccc12	-2.1	3.3	-5.0	0.3	4.5	5.0	nt
O=C(COC(=O)c1ccco1)NCc1cccs1	-5.9	1.7	2.6	-5.1	34.3*	1.1	20.3
Cc1ccc(-c2nn(-c3ccccc3)cc2NC(=O)CCl)cc1	0.6	0.5	4.7	0.5	9.9	-4.7	nt
CC(c1nnc(SCC(=O)c2c(N)n(C3CC3)c(=O)[nH]c2=O)n1-c1ccc(F)cc1)N(C)C (configuration not stated)	-2.2	2.1	2.7	nt	-1.6	2.5	nt
CCN(CC)S(=O)(=O)c1cc(NC(=O)COC(=O)C2CCC2)ccc1C	7.6	3.6	14.4	nt	13.6	-0.7	nt
C[C@H](CO)N1C[C@H](C)[C@@H](CN(C)Cc2ccncc2)Oc2c(NS(=O)(=O)c3cccs3)cccc2C1=O	4.2	0.5	2.8	nt	2.8	nt	nt

Bioassay records from PubChem.
